{"source": "the supplement of paper PMC11624193", "about": "“Coupling cellular drug-target engagement to downstream pharmacology with CeTEAM” (Nature Communications, 2024)", "note": "Counter-ions that a name gives are not always drawn. ± gives the standard deviation of the averaged measurements.", "data": [{"biological_target": "PARP1 L713F-nLuc biosensor (HCT116) (UniProt P09874)", "sequence (P09874 whole entry L713F, looked up)": "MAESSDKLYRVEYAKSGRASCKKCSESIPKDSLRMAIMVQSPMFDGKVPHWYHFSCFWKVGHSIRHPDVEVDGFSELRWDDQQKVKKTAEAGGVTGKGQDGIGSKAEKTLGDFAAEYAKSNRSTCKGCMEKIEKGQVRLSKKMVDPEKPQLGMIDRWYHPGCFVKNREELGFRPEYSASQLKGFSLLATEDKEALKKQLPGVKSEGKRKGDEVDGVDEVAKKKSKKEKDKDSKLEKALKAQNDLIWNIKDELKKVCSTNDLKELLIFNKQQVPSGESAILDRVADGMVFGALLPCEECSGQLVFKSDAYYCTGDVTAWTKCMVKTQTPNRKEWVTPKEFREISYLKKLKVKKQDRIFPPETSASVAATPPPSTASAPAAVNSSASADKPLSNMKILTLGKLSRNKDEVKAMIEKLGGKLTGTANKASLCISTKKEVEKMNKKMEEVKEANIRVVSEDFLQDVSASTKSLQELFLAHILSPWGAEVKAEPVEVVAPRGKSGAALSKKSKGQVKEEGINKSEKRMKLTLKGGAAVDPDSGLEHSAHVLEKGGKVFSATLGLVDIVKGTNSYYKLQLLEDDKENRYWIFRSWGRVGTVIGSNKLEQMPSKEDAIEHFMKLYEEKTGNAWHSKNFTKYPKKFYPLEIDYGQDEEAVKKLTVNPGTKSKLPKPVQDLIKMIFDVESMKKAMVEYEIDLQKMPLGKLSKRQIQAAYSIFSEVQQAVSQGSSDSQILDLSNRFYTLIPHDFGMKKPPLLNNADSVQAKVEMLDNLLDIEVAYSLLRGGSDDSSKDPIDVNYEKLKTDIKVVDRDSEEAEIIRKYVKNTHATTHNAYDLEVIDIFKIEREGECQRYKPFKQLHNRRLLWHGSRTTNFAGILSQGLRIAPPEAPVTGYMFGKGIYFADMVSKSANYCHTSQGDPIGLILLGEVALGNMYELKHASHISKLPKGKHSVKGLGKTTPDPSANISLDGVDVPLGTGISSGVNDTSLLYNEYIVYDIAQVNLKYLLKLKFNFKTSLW", "assay": "PARP1 L713F-nLuc/akaLuc ratio relative to DMSO control (biosensor stabilization) (fold change); higher = more PARP1 biosensor stabilization (target engagement / stabilizer), active = hit call of the paper", "conditions": "stock concentration (mM; final µM = stock mM x 1): 10; 24 h;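 active = log2 fold change beyond 2 SD from the library mean after excluding viability outliers; inactive = within 2 SD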", "values": [{"molecule": "COc1cc2c(Oc3ccc4[nH]c(C)cc4c3F)ncnc2cc1OCCCN1CCCC1", "note": "[Cediranib (AZD2171)]", "PARP1 L713F-nLuc/akaLuc ratio": "1.46 (inactive)"}, {"molecule": "NC(=O)c1cccc2cn(-c3ccc([C@@H]4CCCNC4)cc3)nc12", "note": "[Niraparib (MK-4827)]", "PARP1 L713F-nLuc/akaLuc ratio": "6.42 (active)"}, {"molecule": "N=C(NOCC(O)CN1CCCCC1)c1cccnc1", "note": "(stereo not drawn)", "PARP1 L713F-nLuc/akaLuc ratio": "0.933 (inactive)"}, {"molecule": "CC(=O)Nc1cccc(-n2c(=O)n(C3CC3)c(=O)c3c(Nc4ccc(I)cc4F)n(C)c(=O)c(C)c32)c1", "PARP1 L713F-nLuc/akaLuc ratio": "0.502 (inactive)"}, {"molecule": "CCOC(=O)c1cnc(NC2(c3ccccc3)CC2)nc1", "PARP1 L713F-nLuc/akaLuc ratio": "0.982 (inactive)"}, {"molecule": "COc1nn(C)cc1Nc1nccc(-c2c[nH]c3c(NC(=O)[C@@H](C)N4CCN(C)CC4)cccc23)n1", "note": "[Golidocitinib]", "PARP1 L713F-nLuc/akaLuc ratio": "0.637 (inactive)"}, {"molecule": "CC1(N)CCN(c2cnc(-c3cccc(Cl)c3Cl)c(N)n2)CC1", "note": "[SHP099 dihydrochloride]", "PARP1 L713F-nLuc/akaLuc ratio": "0.78 (inactive)"}, {"molecule": "CCN(C(=O)c1cc(F)ccc1Oc1cncnc1N1CC2(CCN(C[C@H]3CC[C@H](NS(=O)(=O)CC)CC3)CC2)C1)C(C)C", "PARP1 L713F-nLuc/akaLuc ratio": "0.797 (inactive)"}, {"molecule": "Cn1cncc1[C@@](N)(c1ccc(Cl)cc1)c1ccc2c(c1)c(-c1cccc(Cl)c1)cc(=O)n2C", "note": "[Tipifarnib]", "PARP1 L713F-nLuc/akaLuc ratio": "0.456 (inactive)"}, {"molecule": "NC(=O)c1nc(-c2c(F)cccc2Cl)oc1Nc1ccc(C(=O)N2CCOCC2)cc1", "PARP1 L713F-nLuc/akaLuc ratio": "0.914 (inactive)"}, {"molecule": "CN1CC[C@@H](NC(=O)Nc2ccc(C#N)cc2)C[C@@H]1c1nc2ccccc2[nH]1", "PARP1 L713F-nLuc/akaLuc ratio": "0.89 (inactive)"}, {"molecule": "COc1cc(C(=O)N2C[C@H](N)CC[C@@H]2C)cc2nc(-c3cc4cccnc4n3CC3CC3)n(C)c12", "note": "[BMS-P5 (free base)]", "PARP1 L713F-nLuc/akaLuc ratio": "0.878 (inactive)"}, {"molecule": "C=C(C)[C@@H](CC=C(C)C)C[C@@]12C[C@@H](CC=C(C)C)C(C)(C)[C@@](CC=C(C)C)(C(=O)C(C(=O)c3ccc(O)c(O)c3)=C1O)C2=O", "note": "[Garcinol]", "PARP1 L713F-nLuc/akaLuc ratio": "0.631 (inactive)"}, {"molecule": "COc1ccc(S(=O)(=O)Nc2cc(-c3csc(C#N)c3)ccc2C)cc1", "PARP1 L713F-nLuc/akaLuc ratio": "1.24 (inactive)"}, {"molecule": "O=C(Nc1ccc(Cl)cc1)c1cc2ccccc2cc1OP(=O)(O)O", "PARP1 L713F-nLuc/akaLuc ratio": "1.35 (inactive)"}, {"molecule": "CC(C)=CCC/C(C)=C/Cc1c(O)c(CC=C(C)C)c2c(c1O)C(=O)C1=C[C@@H]3C[C@H]4C(C)(C)O[C@@](C/C=C(/C)C(=O)O)(C3=O)[C@@]14O2", "note": "[Gambogenic acid]", "PARP1 L713F-nLuc/akaLuc ratio": "1.04 (inactive)"}, {"molecule": "CCNC(=O)NCCSC[C@H]1O[C@@H](n2cnc3c(N)ncnc32)[C@H](O)[C@@H]1O", "PARP1 L713F-nLuc/akaLuc ratio": "0.751 (inactive)"}, {"molecule": "O=C(Nc1c[nH]nc1-c1nc2ccc(CN3CCOCC3)cc2[nH]1)NC1CC1", "PARP1 L713F-nLuc/akaLuc ratio": "2.07 ± 0.91"}, {"molecule": "CN(C)C[C@@H]1CCn2cc(c3ccccc32)C2=C(C(=O)NC2=O)c2cn(c3ccccc23)CCO1", "PARP1 L713F-nLuc/akaLuc ratio": "0.636 (inactive)"}, {"molecule": "O=C(c1ccc(OCCN2CCCCC2)cc1)c1c(-c2ccc(O)cc2)sc2cc(O)ccc12", "note": "[Raloxifene HCl]", "PARP1 L713F-nLuc/akaLuc ratio": "0.932 (inactive)"}, {"molecule": "CCN(c1cc(-c2ccc(CN3CCOCC3)cc2)cc(C(=O)NCc2c(C)cc(C)[nH]c2=O)c1C)C1CCOCC1", "note": "[Tazemetostat (hydrobromide)]", "PARP1 L713F-nLuc/akaLuc ratio": "0.726 (inactive)"}, {"molecule": "CCN(CC)C(=S)SSC(=S)N(CC)CC", "note": "[Disulfiram]", "PARP1 L713F-nLuc/akaLuc ratio": "0.658 (inactive)"}, {"molecule": "O=c1[nH]ccc2c(O)cccc12", "note": "[1,5-Isoquinolinediol]", "PARP1 L713F-nLuc/akaLuc ratio": "2.7 (active)"}, {"molecule": "CC(C)(C)c1nc2c3cc[nH]c(=O)c3c3cc(F)ccc3c2[nH]1", "note": "[Pyridone 6]", "PARP1 L713F-nLuc/akaLuc ratio": "0.692 (inactive)"}, {"molecule": "CCS(=O)(=O)N1CC(CC#N)(n2cc(-c3ncnc4[nH]ccc34)cn2)C1", "PARP1 L713F-nLuc/akaLuc ratio": "0.444 (inactive)"}, {"molecule": "Cc1cc(C)c(CNC(=O)c2cc(Cl)c3c(c2C)O[C@@](C)([C@H]2CC[C@H](N(C)C)CC2)O3)c(=O)[nH]1", "note": "[Valemetostat (tosylate)]", "PARP1 L713F-nLuc/akaLuc ratio": "1.05 (inactive)"}, {"molecule": "N#CC[C@H](C1CCCC1)n1cc(-c2ncnc3[nH]ccc23)cn1", "note": "[Ruxolitinib (S enantiomer)]", "PARP1 L713F-nLuc/akaLuc ratio": "1.63 (inactive)"}, {"molecule": "COc1cc(/C=C/C(=O)CC(=O)/C=C/c2ccc(O)c(OC)c2)ccc1O", "note": "[Curcumin]", "PARP1 L713F-nLuc/akaLuc ratio": "1.12 (inactive)"}, {"molecule": "N#Cc1c(Oc2ccc(F)c(NC(=O)Cc3cccc(C(F)(F)F)c3)c2)ccc2nc(NC(=O)C3CC3)sc12", "PARP1 L713F-nLuc/akaLuc ratio": "0.538 (inactive)"}, {"molecule": "CN1CCCN(C(=O)c2cccc(-c3ccc(/C=C4/C(=O)Nc5ccc(Cl)cc54)o3)c2)CC1", "note": "[CX-6258 (hydrochloride)]", "PARP1 L713F-nLuc/akaLuc ratio": "0.53 (inactive)"}, {"molecule": "N#Cc1cc2cc(CN3CCC(Nc4ncnc5sc(CC(F)(F)F)cc45)CC3)c(O)cc2n1Cc1cn[nH]c1", "PARP1 L713F-nLuc/akaLuc ratio": "0.315 (active)"}, {"molecule": "NC1(c2ccc(-c3nc4ccn5c(=O)[nH]nc5c4cc3-c3ccccc3)cc2)CCC1", "PARP1 L713F-nLuc/akaLuc ratio": "0.79 (inactive)"}, {"molecule": "O=c1c(-n2ccnn2)c[nH]n1-c1cc(N2CCOCC2)ncn1", "note": "[Molidustat]", "PARP1 L713F-nLuc/akaLuc ratio": "0.788 (inactive)"}, {"molecule": "CONC(=O)c1ccccc1Nc1cc(Nc2cc(C)nn2C(C)C)ncc1Cl", "PARP1 L713F-nLuc/akaLuc ratio": "0.987 (inactive)"}, {"molecule": "CC[C@]1(O)C[C@H]2CN(CCc3c([nH]c4ccccc34)[C@@](C(=O)OC)(c3cc4c(cc3OC)N(C=O)[C@H]3[C@@](O)(C(=O)OC)[C@H](OC(C)=O)[C@]5(CC)C=CCN6CC[C@]43[C@@H]65)C2)C1", "note": "[Vincristine sulfate]", "PARP1 L713F-nLuc/akaLuc ratio": "0.783 (inactive)"}, {"molecule": "Cc1nc(NC(=O)N2CCC[C@H]2C(N)=O)sc1-c1ccnc(C(C)(C)C(F)(F)F)c1", "note": "[Alpelisib (BYL719)]", "PARP1 L713F-nLuc/akaLuc ratio": "0.761 (inactive)"}, {"molecule": "COc1ccc(S(=O)(=O)Nc2cccnc2Nc2ccc(O)cc2)cc1", "PARP1 L713F-nLuc/akaLuc ratio": "1.28 (inactive)"}, {"molecule": "COC(=O)c1ccc2c(c1)nc(NC(=O)c1ccccc1)n2CCCc1ccccc1", "PARP1 L713F-nLuc/akaLuc ratio": "0.949 (inactive)"}]}]}
